# Test results reported in PubChem BioAssay (Tox21).
# Results filed as inconclusive are left out. Calls of active or inactive are those of the source. Unless noted, calls come from the whole dose curve; as a rule, active = well fitted activation curve with a large enough effect in the repeat runs; inconclusive = weak or mixed curves, or effect the other way; inactive = no such curve, though single readings can be large or run the other way.
# Assay: qHTS assay to identify small molecule antagonists of the estrogen related receptor signaling pathway with the pleiotropic PPARgamma coactivator (PGC) from Tox21 10K library (AID 1224841; call rule not given here; note: actives are mostly falling curves and most rising ones were filed inactive; nearly all actives have a fitted effect of over 50% in size)
# Details: PGC/ERR reporter cell line, ONE-Glo luciferase, 18 h; series mostly up to 92.4 µM; activity, negative = inhibition: at the top concentration
# Outline: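 PGC/ERR cell line, 2,000 cells/well; 6 h pre-incubation 37 C/5% CO2; compounds (DMSO) pinned in; 18 h, 37 C; One-Glo, 30 min RT; luminescence.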
# % is set by controls: 0 for no effect and ±100 for the full control effect.
row,Compound,"activity, negative = inhibition"
1,CCCCCCCCCCCCN1CCOCC1,-4.81% (inactive)
2,C=C(C)C(=O)OCCCCCCCCCCOC(=O)C(=C)C,5.81% (inactive)
3,Cc1cc(C)c(C)c(O)c1,4.41% (inactive)
4,CCN(CCCCOC(=O)c1ccc(OC)c(OC)c1)C(C)Cc1ccc(OC)cc1 (stereo not given),-20.1% [at 42.5 µM] (inactive)
5,CC(=O)S[C@H](C(=O)N[C@H]1Cc2ccccc2[C@H]2CCC[C@@H](C(=O)O)N2C1=O)C(C)C,-0.529% (inactive)

# Assay: qHTS assay to identify small molecule agonists of the estrogen related receptor signaling pathway with the pleiotropic PPARgamma coactivator (PGC) from Tox21 10K library (AID 1224842); note: nearly all actives have a fitted effect of over 15% in size
# Details: PGC/ERR reporter cell line, luciferase ONE-Glo, 18 h; series mostly up to 92.4 µM; activation: at the top concentration
# Outline: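 PGC/ERR reporter cells (NTP line) were seeded 2,000 per well, rested 6 h at 37 C/5% CO2, then pin-dosed with compounds in DMSO for 18 h at 37 C; luciferase read by One-Glo luminescence after 30 min at room temperature.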
row,Compound,activation
1,O=C1c2ccccc2C(=O)C1c1ccc2cc(S(=O)(=O)O)cc(S(=O)(=O)O)c2n1,10.1% (inactive)
2,CCCCCCCCCCCCN1CCOCC1,-1.49% (inactive)
3,COC=O,3.43% [at 8.39 µM] (inactive)
4,CC(=O)c1cccnc1,-0.0228% (inactive)
5,C=C(C)C(=O)OCCCCCCCCCCOC(=O)C(=C)C,1.82% (inactive)
6,Cc1cc(C)c(C)c(O)c1,0.275% (inactive)
7,CCC(=O)O[C@]1(C(=O)COC)[C@@H](C)C[C@H]2[C@@H]3CCC4=CC(=O)C=C[C@]4(C)C3(F)[C@@H](O)C[C@@]21C (stereo not given in full),0.74% [at 42.5 µM] (inactive)
8,CC1=C(C)C(=O)C(CCCCC#CCCCC#CCO)=C(C)C1=O,-12.2% [at 42.5 µM] (inactive)
9,C=CC(=O)OCCCCCCCCCC,2.07% (inactive)
10,O=C(Cl)c1ccc(F)c(Cl)c1,-3.53% (inactive)
11,CCN(CCCCOC(=O)c1ccc(OC)c(OC)c1)C(C)Cc1ccc(OC)cc1 (stereo not given),-5.7% [at 42.5 µM] (inactive)
12,Cc1nc2sccn2c(=O)c1CCN1CCC(=C(c2ccc(F)cc2)c2ccc(F)cc2)CC1,-11.8% [at 42.5 µM] (inactive)
13,CC(=O)S[C@H](C(=O)N[C@H]1Cc2ccccc2[C@H]2CCC[C@@H](C(=O)O)N2C1=O)C(C)C,0.258% (inactive)
14,O=C(OCCCCCOC(=O)c1ccccc1)c1ccccc1,0.403% (inactive)
15,O=C(O)CNc1ccccc1,5.13% (inactive)
